Results filed as inconclusive are left out. Where a call stands in place of a potency, no number is given. Active and inactive are the calls of the source. Unless noted, calls come from the whole dose curve.
Legend:
[1] = Nuclear factor erythroid 2-related factor 2/antioxidant responsive element (Nrf2/ARE) small molecule agonists: qHTS cell viability counter screen in human keratinocytes (AID 1919968; active = well fitted curve in the direction sought with a large enough effect in the repeat runs; an effect the other way counts as inactive or inconclusive; note: nearly all actives have a fitted effect of over 55% in size)
Outline: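 Fluorescence read-out from CellTiter-Fluor after 1 h at 37 C. Wells held HaCaT-derived ARE-luciferase reporter cells (1,500/well) treated 23 h with DMSO-dissolved compounds. Run in the same wells as the luciferase agonist read.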

[2] = Nuclear factor erythroid 2-related factor 2/antioxidant responsive element (Nrf2/ARE) small molecule agonists: luciferase reporter gene qHTS assay in human keratinocytes (AID 1919969); note: nearly all actives have a fitted effect of over 35% in size; note: potency is the fitted concentration of half-maximal effect
[3] = biological target: Gonadotropin-releasing hormone receptor (Homo sapiens) (UniProt P30968); assay: Human gonadotropin-releasing hormone receptor (GnRHR) small molecule agonists, calcium flux assay in GnRHR-HEK293 cells (AID 1920063); note: nearly all actives have a fitted effect of over 35% in size
Gonadotropin-releasing hormone receptor (Homo sapiens), sequence (P30968 whole entry, looked up): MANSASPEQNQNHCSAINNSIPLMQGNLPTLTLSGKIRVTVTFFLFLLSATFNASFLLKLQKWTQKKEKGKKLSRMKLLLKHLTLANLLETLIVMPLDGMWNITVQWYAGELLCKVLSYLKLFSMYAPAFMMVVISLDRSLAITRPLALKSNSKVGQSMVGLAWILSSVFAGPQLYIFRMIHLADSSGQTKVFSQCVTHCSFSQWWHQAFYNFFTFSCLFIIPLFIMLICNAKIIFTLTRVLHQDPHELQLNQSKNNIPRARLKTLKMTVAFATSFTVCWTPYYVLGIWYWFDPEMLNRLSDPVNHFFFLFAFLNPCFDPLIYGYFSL
Outline: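 Calcium-dye fluorescence, Ex/Em=480/540, recorded every 1 sec over 3 min after compound addition to GnRHR-HEK293 cells. Cells had been seeded 18 hours earlier and dye-loaded for 1 hour at 37 C. Fifteen concentrations, triplicates.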

[4] = biological target: KiSS-1 receptor (Homo sapiens) (UniProt Q969F8); assay: Human kisspeptin (KISS1R) small molecule agonists, calcium flux assay in KISS1R-HEK293 cells (AID 1920064; active = well fitted curve in the direction sought with a large enough effect in the repeat runs; an effect the other way counts as inactive or inconclusive)
KiSS-1 receptor (Homo sapiens), sequence (Q969F8 whole entry, looked up): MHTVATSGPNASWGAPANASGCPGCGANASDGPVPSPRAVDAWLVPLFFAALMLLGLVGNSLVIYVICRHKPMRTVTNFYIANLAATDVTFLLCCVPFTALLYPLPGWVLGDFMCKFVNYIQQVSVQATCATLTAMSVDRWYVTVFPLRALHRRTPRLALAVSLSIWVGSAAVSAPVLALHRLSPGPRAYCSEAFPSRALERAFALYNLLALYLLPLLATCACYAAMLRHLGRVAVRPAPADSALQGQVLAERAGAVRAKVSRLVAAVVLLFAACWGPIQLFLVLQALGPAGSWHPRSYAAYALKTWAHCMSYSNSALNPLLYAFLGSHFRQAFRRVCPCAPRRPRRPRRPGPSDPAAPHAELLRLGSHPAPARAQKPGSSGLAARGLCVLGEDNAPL
Outline: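 Calcium flux read-out: kinetic fluorescence at Ex/Em=480/540, 1 s intervals over 3 min, after pin-tool compound addition to dye-loaded KISS1R-HEK293 cells. Fifteen concentrations, triplicates.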

[5] = G protein-coupled receptor (GPCR) small molecule agonists, calcium flux assay: HEK293 wild type cell line counter screen (AID 1920065)
Outline: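 Agonist mode; 18 h seeding at 37 C, 1 h dye load at 37 C; compounds pinned from DMSO, ATP as positive control; kinetic fluorescence 480/540 nm, 3 min, 1 s reads; 15 concentrations, triplicate.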

[6] = p53 small molecule agonists, cell-based qHTS assay with human liver microsomes (AID 1963577);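 note: p53 response element beta-lactamase reporter cells with liver microsomes plus NADPH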
Outline: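 16 h, 37 C exposure of p53RE-bla cells to compounds with human liver microsomes and NADPH (0.5 mg/mL final each); detection via LiveBLAzer mixture, 2 h dark at room temperature.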

[7] = p53 small molecule agonists, cell-based qHTS assay with rat liver microsomes (AID 1963578)
Outline: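 With rat liver microsomes and NADPH present (0.5 mg/mL final each), p53RE-bla cells are treated with compound for 16 h at 37 C. LiveBLAzer detection mixture is then applied for 2 h at room temperature in the dark.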

[8] = p53 small molecule agonists, cell-based qHTS assay with human liver microsomes: qHTS cell viability counter screen (AID 1963579); note: nearly all actives have a fitted effect of over 45% in size
Outline: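 In this multiplexed counter screen, the reporter plates were subsequently treated with CellTiter-Glo so that cell viability, reflected by luminescence, could be recorded for p53RE-bla cells dosed 16 h with compounds under microsomal activation (HLM and NADPH).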

[9] = p53 small molecule agonists, cell-based qHTS assay with rat liver microsomes: qHTS cell viability counter screen (AID 1963580); note: nearly all actives have a fitted effect of over 45% in size
Outline: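 Cytotoxicity counter screen: intracellular ATP read by CellTiter-Glo luminescence in the p53 reporter wells. HCT-116 p53RE-bla cells were treated for 16 h at 37 C alongside rat liver microsomes and NADPH, each 0.5 mg/mL final.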

[10] = p53 small molecule agonists, cell-based qHTS assay: qHTS cell viability counter screen (AID 1963581); note: nearly all actives have a fitted effect of over 45% in size
Outline: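 Cytotoxicity read-out: ATP-based luminescence (CellTiter-Glo, 30 min RT) measured in the same wells as the p53 reporter assay, HCT-116 p53RE-bla cells, 16 h compound exposure at 37 C.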

[11] = p53 small molecule agonists, cell-based qHTS assay (AID 1963582; active = well fitted activation curve with a large enough effect in the signal ratio in the repeat runs, not every such curve was filed as active; the % refers to the signal ratio)
Outline: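 Fluorescence intensity read-out of a beta-lactamase reporter under a p53 response element. Cells were exposed to DMSO-dissolved compounds for 16 h at 37 C, then developed with FRET substrate for 2 h at RT.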

[12] = biological target: 5-hydroxytryptamine receptor 2A (Homo sapiens) (UniProt P28223); assay: 5-hydroxytryptamine receptor 2A (HTR2A) small molecule antagonists, cell-based qHTS assay (AID 1963586); note: nearly all actives have a fitted effect of over 45% in size
5-hydroxytryptamine receptor 2A (Homo sapiens), sequence (P28223 whole entry, looked up): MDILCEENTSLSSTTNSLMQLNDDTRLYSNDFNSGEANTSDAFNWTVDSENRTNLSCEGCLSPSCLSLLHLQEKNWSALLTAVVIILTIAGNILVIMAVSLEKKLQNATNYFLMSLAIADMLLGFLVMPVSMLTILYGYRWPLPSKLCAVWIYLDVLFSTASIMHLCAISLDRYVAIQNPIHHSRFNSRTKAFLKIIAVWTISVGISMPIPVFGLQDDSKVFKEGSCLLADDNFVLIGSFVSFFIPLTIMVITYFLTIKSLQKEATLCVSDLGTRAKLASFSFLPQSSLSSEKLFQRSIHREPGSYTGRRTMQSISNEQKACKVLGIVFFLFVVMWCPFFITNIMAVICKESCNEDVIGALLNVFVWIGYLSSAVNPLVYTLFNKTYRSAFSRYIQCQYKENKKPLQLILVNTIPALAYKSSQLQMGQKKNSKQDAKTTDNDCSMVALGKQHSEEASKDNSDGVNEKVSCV
Outline: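 CHO cells stably expressing human HTR2A were plated for 18 h at 37 C, then loaded with calcium dye for 1 h. Compounds were preincubated 5 min at room temperature before DOI (4 nM solution) was added. Kinetic fluorescence was read for 3 min.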

[13] = biological target: 5-hydroxytryptamine receptor 2A (Homo sapiens) (UniProt P28223); assay: 5-hydroxytryptamine receptor 2A (HTR2A) small molecule agonists, cell-based qHTS assay (AID 1963587); note: nearly all actives have a fitted effect of over 30% in size
Outline: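 Kinetic calcium-flux fluorescence (2 min, 1 sec intervals) after compound addition in agonist mode. HTR2A-CHO cells were cultured 18 h, then dye-loaded 1 h at 37 C.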

[14] = biological target: Muscarinic acetylcholine receptor M1 (Homo sapiens) (UniProt P11229); assay: Cholinergic receptor muscarinic 1 (CHRM1) small molecule antagonists, cell-based qHTS assay (AID 1963588); note: nearly all actives have a fitted effect of over 40% in size
Muscarinic acetylcholine receptor M1 (Homo sapiens), sequence (P11229 whole entry, looked up): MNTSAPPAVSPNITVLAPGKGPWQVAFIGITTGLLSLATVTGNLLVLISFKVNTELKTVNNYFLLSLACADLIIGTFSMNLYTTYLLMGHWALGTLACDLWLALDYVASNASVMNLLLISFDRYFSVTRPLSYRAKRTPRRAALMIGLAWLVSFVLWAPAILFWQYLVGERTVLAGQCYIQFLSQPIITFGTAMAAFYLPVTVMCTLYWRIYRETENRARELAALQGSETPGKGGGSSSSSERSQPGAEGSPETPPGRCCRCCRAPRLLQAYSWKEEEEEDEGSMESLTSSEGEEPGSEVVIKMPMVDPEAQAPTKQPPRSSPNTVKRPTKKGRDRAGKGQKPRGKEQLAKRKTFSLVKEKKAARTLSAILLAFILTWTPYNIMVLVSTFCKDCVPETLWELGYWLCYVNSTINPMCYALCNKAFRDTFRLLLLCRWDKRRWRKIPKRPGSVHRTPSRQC
Outline: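 Compounds were tested at 15 concentrations in three independent runs. Dye-loaded CHRM1-CHO cells were exposed 5 min at room temperature before stimulation by acetylcholine added at 50nM. Intracellular calcium was read kinetically on FDSS for 3 min.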

[15] = cAMP Responsive Elements (CRE) small molecule agonists, cell-based qHTS assay (AID 1963590)
Outline: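 Beta-lactamase reporter readout: LiveBLAzer B/G FRET substrate, 2 h at room temperature, added after 3 h compound treatment of CRE-bla HEK 293T cells at 37 C/5% CO2.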

[16] = cAMP Responsive Elements (CRE) small molecule antagonists, cell-based qHTS assay (AID 1963591; active = well fitted inhibition curve with a large enough effect in the signal ratio in the repeat runs, not every such curve was filed as active; the % refers to the signal ratio)
Outline: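 HEK293T CRE-bla; 18 h preincubation; compound pin-transfer; NKH477 0.25 uM final, 3 h, 37 C; LiveBLAzer FRET substrate 2 h RT.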

[17] = biological target: Beta-2 adrenergic receptor (Homo sapiens) (UniProt P07550); assay: Adrenergic beta2 receptor (ADRB2) small molecule antagonists, cell-based qHTS assay (AID 1963592); note: series mostly up to about 92 µM; nearly all actives have a fitted effect of over 50% in size
Beta-2 adrenergic receptor (Homo sapiens), sequence (P07550 whole entry, looked up): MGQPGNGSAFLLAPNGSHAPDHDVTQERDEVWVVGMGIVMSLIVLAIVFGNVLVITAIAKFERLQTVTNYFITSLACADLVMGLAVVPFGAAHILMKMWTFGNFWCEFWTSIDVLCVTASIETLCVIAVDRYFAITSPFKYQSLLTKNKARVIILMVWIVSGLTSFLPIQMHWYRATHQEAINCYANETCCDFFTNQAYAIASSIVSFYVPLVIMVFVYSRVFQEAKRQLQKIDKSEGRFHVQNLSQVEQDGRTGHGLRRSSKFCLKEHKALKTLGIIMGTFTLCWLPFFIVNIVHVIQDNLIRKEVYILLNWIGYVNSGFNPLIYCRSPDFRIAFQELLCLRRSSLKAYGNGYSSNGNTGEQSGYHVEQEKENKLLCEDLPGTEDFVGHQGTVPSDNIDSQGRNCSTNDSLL
Outline: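 Assay format: CHO-ADRB2 cells, 18-20hr seeding at 37C/5% CO2, then compound plus 1nM isoproterenol agonist mix for 0.5hr RT. Homogeneous time-resolved fluorescence cAMP detection after 1hr, expressed as 665/615 nm ratio.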

[18] = biological target: Beta-2 adrenergic receptor (Homo sapiens) (UniProt P07550); assay: Adrenergic beta2 receptor (ADRB2) small molecule agonists, cell-based qHTS assay (AID 1963593);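 note: CHO cells stably overexpressing human ADRB2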
Outline: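 CHO cells stably over-expressing ADRB2 were plated overnight at 37C, then dosed with compounds plus a stimulation mix containing 100uM IBMX and 25uM Ro-20-1724 for 0.5hr at room temperature. cAMP was measured by HTRF competition, 1hr.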

[19] = biological target: D(2) dopamine receptor (Homo sapiens) (UniProt P14416); assay: Dopamine D2 receptor (DRD2) small molecule agonists, cell-based qHTS assay (AID 1963594); note: nearly all actives have a fitted effect of over 35% in size
D(2) dopamine receptor (Homo sapiens), sequence (P14416 whole entry, looked up): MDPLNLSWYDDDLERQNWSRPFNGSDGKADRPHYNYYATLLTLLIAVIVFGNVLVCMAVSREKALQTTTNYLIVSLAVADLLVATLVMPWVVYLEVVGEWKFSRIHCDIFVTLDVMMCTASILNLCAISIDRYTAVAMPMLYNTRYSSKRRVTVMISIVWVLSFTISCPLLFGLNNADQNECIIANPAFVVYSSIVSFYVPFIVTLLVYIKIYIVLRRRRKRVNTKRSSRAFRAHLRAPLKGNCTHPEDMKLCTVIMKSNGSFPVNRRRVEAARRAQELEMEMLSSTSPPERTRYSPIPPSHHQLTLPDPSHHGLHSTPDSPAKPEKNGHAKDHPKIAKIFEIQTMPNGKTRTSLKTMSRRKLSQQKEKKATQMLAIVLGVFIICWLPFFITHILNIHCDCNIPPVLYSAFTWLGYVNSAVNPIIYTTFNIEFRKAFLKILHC
Outline: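 cAMP accumulation in DRD2-HEK293 cells measured by HTRF after 1 h detection; compounds added 10 min before NKH477 (200nM […]) forskolin-analogue stimulation, 30 min at room temperature, with Ro20-1724 present at 0.1 mM final.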

[20] = biological target: D(2) dopamine receptor (Homo sapiens) (UniProt P14416); assay: Dopamine D2 receptor (DRD2) small molecule antagonists, cell-based qHTS assay (AID 1963595; active = well fitted inhibition curve with a large enough effect in the signal ratio in the repeat runs, with a control signal flat; the % refers to the signal ratio)
Outline: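 HEK293 cells stably expressing DRD2 were preincubated with 0.1 mM Ro20-1724, then with compound for 10 min at room temperature. Cells were stimulated with 200 nM NKH477 plus 12 nM quinpirole for 30 min, and cAMP was read by HTRF.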

Structure (SMILES) | Potency [1] | Potency [2] | Potency [3] | Potency [4] | Potency [5] | Potency [6] | Potency [7] | Potency [8] | Potency [9] | Potency [10] | Potency [11] | Potency [12] | Potency [13] | Potency [14] | Potency [15] | Potency [16] | Potency [17] | Potency [18] | Potency [19] | Potency [20]
CCC(=O)OC/C=C(\C)CCC=C(C)C | inactive | inactive | inactive | inactive | inactive | inactive | inactive | inactive | inactive | inactive | inactive | inactive | inactive | inactive | inactive | inactive | inactive | inactive | inactive | inactive
O=C1OC(=O)C2CC=CCC12 (stereo not drawn) | inactive | inactive | inactive | inactive | inactive | inactive | inactive | inactive | inactive | inactive | inactive | inactive | inactive | inactive | inactive | inactive | inactive | inactive | inactive | inactive
Oc1cc(O)c2c(c1)O[C@H](c1ccc(O)c(O)c1)[C@H](O)C2 | inactive | inactive | inactive | inactive | inactive | inactive | inactive | inactive | inactive | inactive | inactive | inactive | inactive | inactive | inactive | inactive | inactive | inactive | inactive | inactive
CO[Si](CCCOCC1CO1)(OC)OC (stereo not drawn) | inactive | inactive | inactive | inactive | inactive | inactive | inactive | inactive | inactive | inactive | inactive | inactive | inactive | – | inactive | inactive | inactive | – | inactive | inactive
COc1ccc2cccc(CCNC(C)=O)c2c1 | inactive | inactive | inactive | inactive | inactive | inactive | inactive | inactive | inactive | inactive | inactive | inactive | inactive | – | inactive | inactive | inactive | inactive | inactive | inactive
O=C(NCN1CCOCC1)c1cnccn1 | inactive | inactive | inactive | inactive | inactive | inactive | inactive | inactive | inactive | inactive | inactive | inactive | inactive | – | inactive | inactive | inactive | inactive | inactive | inactive
NC(=O)C1CO1 (stereo not drawn) | inactive | inactive | inactive | inactive | inactive | inactive | inactive | inactive | inactive | inactive | inactive | inactive | inactive | – | inactive | inactive | inactive | inactive | inactive | –
C=CC(=O)CC | inactive | inactive | inactive | inactive | inactive | inactive | inactive | inactive | inactive | inactive | inactive | inactive | inactive | – | inactive | inactive | inactive | inactive | inactive | inactive
Cc1ccccc1C(N)=O | inactive | inactive | inactive | inactive | inactive | inactive | inactive | inactive | inactive | inactive | inactive | inactive | inactive | – | inactive | inactive | inactive | – | inactive | inactive
CC(=O)c1cc(C)oc1C | inactive | inactive | inactive | inactive | inactive | inactive | inactive | inactive | inactive | inactive | inactive | inactive | inactive | inactive | inactive | – | inactive | inactive | – | inactive
COCCCOc1cc(C[C@@H](C[C@H](N)[C@@H](O)C[C@H](C(=O)NCC(C)(C)C(N)=O)C(C)C)C(C)C)ccc1OC | inactive | inactive | inactive | inactive | inactive | inactive | inactive | inactive | inactive | inactive | inactive | inactive | inactive | – | inactive | inactive | inactive | inactive | inactive | inactive
Oc1ccc(Sc2ccc(O)cc2)cc1 | inactive | 57.2 µM (active) | inactive | inactive | inactive | inactive | inactive | inactive | inactive | inactive | inactive | inactive | inactive | – | inactive | inactive | inactive | – | inactive | inactive
c1ccc(CSCc2ccccc2)cc1 | inactive | inactive | inactive | inactive | inactive | inactive | inactive | inactive | inactive | inactive | inactive | inactive | inactive | – | inactive | inactive | inactive | inactive | inactive | inactive
CC(C)CCO | inactive | inactive | inactive | inactive | inactive | inactive | inactive | inactive | inactive | inactive | inactive | inactive | inactive | inactive | inactive | inactive | – | inactive | inactive | inactive
CCCCCCS | inactive | inactive | inactive | inactive | inactive | inactive | inactive | inactive | inactive | inactive | inactive | inactive | inactive | – | inactive | inactive | inactive | inactive | inactive | inactive

— PubChem BioAssay (Tox21)
